{"source": "PubChem BioAssay", "note": "Unmarked numbers belong to inactive results. How the calls were made is not given here. Where a SMILES comes first, the peptide text is derived from it. [ ]: non-standard residue; d: D form. ξ: configuration not given here. ξV = CC(C)C(N)C(=O)O", "data": [{"biological_target": "Pantothenate synthetase (Mycobacterium tuberculosis (strain ATCC 25618 / H37Rv)) (UniProt P9WIL5)", "sequence (P9WIL5 whole entry, looked up)": "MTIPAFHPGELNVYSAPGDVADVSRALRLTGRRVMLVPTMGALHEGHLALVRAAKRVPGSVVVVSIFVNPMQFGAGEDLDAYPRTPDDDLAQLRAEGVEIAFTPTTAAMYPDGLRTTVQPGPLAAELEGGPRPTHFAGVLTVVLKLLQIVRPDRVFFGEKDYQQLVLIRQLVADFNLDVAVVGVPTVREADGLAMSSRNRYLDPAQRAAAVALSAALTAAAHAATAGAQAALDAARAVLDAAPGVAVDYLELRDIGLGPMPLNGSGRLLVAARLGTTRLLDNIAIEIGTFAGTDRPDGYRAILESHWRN", "test": "Recombinant Mtb pantothenate synthetase (PanC) inhibitors, coupled enzyme, confirmatory (AID 375);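 further: 0% = full reaction with vehicle and 100% = no enzyme background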", "conditions": "coupled enzyme assay; at 10 µM, active compounds read high", "units": {"inhibition": "%"}, "values": [{"molecule": "CCC1c2ccc(C)n2CCN1C(=O)Nc1ccccc1OC", "note": "(configuration not stated)", "inhibition": 9}, {"molecule": "CC(=O)NCCC(=O)Nc1ccc(C)c(F)c1", "inhibition": 6}, {"molecule": "COc1cc(C(=O)N2CCC(c3nc(-c4cccnc4)no3)CC2)cc(OC)c1OC", "inhibition": 0}, {"molecule": "O=C(CN1C(=O)CCS(=O)(=O)c2ccccc21)Nc1cccc(F)c1", "inhibition": 5}, {"molecule": "CC(=O)NC(C(=O)NCC(N)=O)C(C)C", "note": "(configuration not stated) (Ac-[ξV]-Gly-NH2)", "inhibition": 0}, {"molecule": "O=C(OCc1nnc(-c2ccccc2)o1)c1ccc2ccccc2n1", "inhibition": 1}, {"molecule": "Cc1cccc(C)c1NC(=O)N1CCN(C2CCCCC2)CC1", "inhibition": 0}, {"molecule": "COc1cc(C(=O)Nc2cc(Cl)ccc2C)c(-n2cnnn2)cc1OC", "inhibition": 9}, {"molecule": "COc1cc(C2c3c(oc4c(C)cc(C)cc4c3=O)C(=O)N2Cc2cccnc2)cc(OC)c1OC", "note": "(configuration not stated)", "inhibition": 2}, {"molecule": "Cc1ccccc1C(=O)NC1CCN(CC(=O)Nc2nccs2)CC1", "inhibition": 0}, {"molecule": "COc1ccc(CNc2ccc(C(=O)O)cc2)cc1", "inhibition": 0}, {"molecule": "CCCn1c(C)nc2c(c1=O)c1nc3ccccc3nc1n2CCc1ccccc1", "inhibition": 4}, {"molecule": "Cn1nnnc1SCC(=O)Nc1ccccc1C(=O)NCc1ccccc1", "inhibition": 0}, {"molecule": "Cc1c(N=C2SCC(=O)N2c2c(C)n(C)n(-c3ccccc3)c2=O)c(=O)n(-c2ccccc2)n1C", "inhibition": 3}, {"molecule": "CCOC(=O)c1ccc(NC(=O)CSCc2ccco2)cc1", "inhibition": 0}, {"molecule": "CN(C)S(=O)(=O)c1ccc2c(c1)C(CC(=O)O)OC2=O", "note": "(configuration not stated)", "inhibition": 4}, {"molecule": "Cc1ccc(Cn2c(=O)c3ccccc3n3c(CCC(=O)O)nnc23)cc1", "inhibition": 0}]}]}
